# Inconclusive results are not listed. Calls of active or inactive are those of the source. How the source made its calls: active means hit-call score of the fitted dose curve at least 0.9, where 1 is the maximum; inconclusive means response in the unintended direction; inactive means score below 0.9.
# Biological target: human Insulin-like Growth Factor 1 Receptor (IGF1R), IGF1R (gene 3480) (UniProt P08069)
# Assay: NVS_ENZ_hIGF1R: NovaScreen (NVS) Enzymatic Assay for human Insulin-like Growth Factor 1 Receptor (IGF1R)
# Procedure: NVS_ENZ_hIGF1R is a biochemical, single-readout assay that uses extracted gene-proteins in a cell-free assay. Measurements were taken 1 hour after chemical dosing in a 384-well plate.NVS_ENZ_hIGF1R is one of one assay component(s) measured or calculated from the NVS_ENZ_hIGF1R assay. It is designed to make measurements of enzyme activity, a form of enzyme reporter, as detected with fluorescence intensity signals by Fluorescence and electrophoretic mobility shift technology.Data from the assay component NVS_ENZ_hIGF1R was analyzed into 1 assay endpoint. This assay endpoint, NVS_ENZ_hIGF1R, was analyzed in the positive analysis fitting direction relative to DMSO as the negative control and baseline of activity. Using a type of enzyme reporter, loss-of-signal activity can be used to understand changes in the enzymatic activity as they relate to the gene IGF1R. Furthermore, this assay endpoint can be referred to as a primary readout, because this assay has produced multiple assay endpoints where this one serves a enzymatic activity function. To generalize the intended target to other relatable targets, this assay endpoint is annotated to the kinase intended target family, where the subfamily is receptor tyrosine kinase.
# Binding assays used specific radioligands (tritiated, iodinated) with non-radioactive competitive displacement ligands in agonist or antagonist protocols (as indicated) and various reference compounds and inhibitors to titrate specific binding to receptors and transporters. Most enzyme assays (CYPs, kinases, phosphatases, proteases, HDACs) used recombinant protein and specific substrates (fluorescence mostly, some colorimetric and radioactive) and inhibitors, followed by a biochemical separation of substrate and product. All assays for the biochemical HTS were initially run in duplicate at a single concentration (10 uM for CYP450 assays and 25 uM for all others). Assay-chemical combinations meeting a pre-defined threshold (e.g., 30% inhibition and other criteria defined below) were then run in singleton concentration-response format with maximum concentration of 20 uM for CYPs and 50 uM for all others. Each assay was run with positive and negative controls, and concurrent controls on every plate. The follow-up (secondary) screen tested active chemical-pairs in concentration series, as well as a few additional assays not tested in the primary screen, some selected negative inactives, and several cases re-run in the concentration series for confirmatory purposes.
# Chain of human Insulin-like Growth Factor 1 Receptor (IGF1R), IGF1R (gene 3480) (P08069 whole entry, looked up): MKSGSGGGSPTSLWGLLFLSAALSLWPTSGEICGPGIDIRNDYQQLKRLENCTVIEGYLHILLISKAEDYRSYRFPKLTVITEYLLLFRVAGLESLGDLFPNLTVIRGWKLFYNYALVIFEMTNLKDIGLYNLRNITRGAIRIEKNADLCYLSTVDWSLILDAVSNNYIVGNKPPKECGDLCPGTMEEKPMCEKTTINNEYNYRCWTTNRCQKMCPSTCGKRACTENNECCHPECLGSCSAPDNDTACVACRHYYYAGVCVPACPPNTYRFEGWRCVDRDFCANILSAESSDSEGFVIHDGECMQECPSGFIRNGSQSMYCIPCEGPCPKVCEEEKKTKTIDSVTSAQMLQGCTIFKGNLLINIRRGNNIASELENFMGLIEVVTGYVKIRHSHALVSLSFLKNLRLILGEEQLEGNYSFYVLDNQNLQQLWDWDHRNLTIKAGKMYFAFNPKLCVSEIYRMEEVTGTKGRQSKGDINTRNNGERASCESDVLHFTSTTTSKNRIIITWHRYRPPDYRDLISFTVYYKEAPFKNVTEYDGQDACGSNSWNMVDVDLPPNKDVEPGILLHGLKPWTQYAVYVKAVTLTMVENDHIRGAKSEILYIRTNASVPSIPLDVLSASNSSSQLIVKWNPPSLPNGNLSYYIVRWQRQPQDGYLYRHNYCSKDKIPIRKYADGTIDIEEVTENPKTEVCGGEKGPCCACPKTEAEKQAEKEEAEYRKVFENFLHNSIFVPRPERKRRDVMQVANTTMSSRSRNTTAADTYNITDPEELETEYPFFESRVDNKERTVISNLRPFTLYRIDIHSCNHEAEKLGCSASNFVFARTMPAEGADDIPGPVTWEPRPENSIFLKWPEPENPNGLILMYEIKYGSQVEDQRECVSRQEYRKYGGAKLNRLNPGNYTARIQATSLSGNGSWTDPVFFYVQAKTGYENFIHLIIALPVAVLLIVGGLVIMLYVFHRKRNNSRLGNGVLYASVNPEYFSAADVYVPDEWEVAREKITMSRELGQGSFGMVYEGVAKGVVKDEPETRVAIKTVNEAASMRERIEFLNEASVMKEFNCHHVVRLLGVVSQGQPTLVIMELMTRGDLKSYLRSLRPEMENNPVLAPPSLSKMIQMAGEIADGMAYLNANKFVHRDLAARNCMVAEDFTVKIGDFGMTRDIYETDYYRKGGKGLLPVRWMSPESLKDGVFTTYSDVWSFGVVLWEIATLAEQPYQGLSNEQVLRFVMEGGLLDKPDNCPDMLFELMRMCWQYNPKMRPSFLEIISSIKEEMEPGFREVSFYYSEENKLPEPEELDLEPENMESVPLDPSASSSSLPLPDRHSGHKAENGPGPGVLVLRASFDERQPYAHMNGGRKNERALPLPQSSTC
Structure (SMILES),outcome,AC50
CCC1(c2ccccc2)C(=O)N=C(O)NC1=O (stereo unspecified),inactive,–
O=C(N[C@H]1CN2CCC1CC2)c1ccc2c(c1)OCCO2,inactive,–
CC(C)(C)c1cc(O)ccc1O,inactive,–
Clc1cccc(Cl)c1,inactive,–
CC(C)C(=O)OCC(C)(C)C(OC(=O)C(C)C)C(C)C (stereo unspecified),inactive,–
CN(C)[C@@H]1C(=O)C(C(N)=O)=C(O)[C@@]2(O)C(=O)C3=C(O)c4c(O)cccc4[C@@](C)(O)[C@H]3[C@H](O)[C@@H]12,–,39.4 µM (active)
